Records with an inconclusive call do not appear. Calls of active or inactive are those of the source. Unless noted, calls come from the whole dose curve; as a rule, active = well fitted curve in the direction sought with a large enough effect in the repeat runs; inconclusive = weak or mixed curves; inactive = no such curve, though single readings can be large; an effect the other way counts as inactive or inconclusive.
Key:
[1] = qHTS assay for small molecule agonists of the p53 signaling pathway (AID 651631; calls by dose curve; note: nearly all actives have a fitted effect of over 15% in size)
How it was run: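 p53RE-bla HCT-116 cells; compounds 16 h, 37 °C; LiveBLAzer B/G FRET substrate 2 h RT; fluorescence intensity read-out, qHTS format.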

[2] = qHTS assay for small molecules that induce genotoxicity in human embryonic kidney cells expressing luciferase-tagged ATAD5 - cell viability (AID 651634; calls by dose curve; note: nearly all actives have a fitted effect of over 25% in size)
How it was run: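 Quantitative high-throughput format. HEK293T cells expressing ATAD5 fused to luciferase were plated at 2,000 cells/well and treated 15.5 hr with compound versus DMSO. Viability was determined by fluorescent live-cell protease substrate, 30 min at 37C.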

[3] = qHTS assay for small molecule disruptors of the mitochondrial membrane potential - cell viability (AID 720634; calls by dose curve;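 note: human HepG2 liver cancer cells; series mostly up to about 83 µM; nearly all actives have a fitted effect of over 20% in size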)
How it was run: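 Same-well counter-screen: following the MMP dye addition, CellTiter-Glo was added to 1 hr compound-treated HepG2 cells and luminescence read after 30 min at room temperature.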

[4] = qHTS assay for small molecule disruptors of the mitochondrial membrane potential (AID 720635)
How it was run: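 HepG2 cells exposed to compound 1 hr at 37C, then Mito-MPS dye 30 min. Ratio read of aggregate (540/590 nm) versus monomer (490/535 nm) fluorescence.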

[5] = qHTS assay to test for compound auto fluorescence at 590 nm (red) in HepG2 cells (AID 720674)
How it was run: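 Fluorescence at 590 nm emission following 540 nm excitation was recorded from HepG2 wells one hour after compound transfer, with DMSO-only wells as vehicle and Rose Bengal sodium equivalency as the scale.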

[6] = qHTS assay to test for compound auto fluorescence at 535 nm (green) in HepG2 cells (AID 720675)
[7] = qHTS assay to test for compound auto fluorescence at 460 nm (blue) in HEK293 cells (AID 720678)
How it was run: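 HEK293 cells (2,000 per well, medium with 10% dialyzed FBS) attached for 4-5 hr at 37C, then received compound and stood overnight at 37C, 5% CO2. Blue fluorescence was read at Ex/Em 405/460 nm and expressed relative to triamterene.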

[8] = qHTS assay to test for compound auto fluorescence at 590 nm (red) in HEK293 cells (AID 720679)
How it was run: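 HEK293 cells (2,000/well, medium with 10% dialyzed FBS) attached for 4-5 hr at 37C, received 23 nL compound and were incubated overnight at 37C, 5% CO2. Red fluorescence was then read at 540/590nm Ex/Em, referenced to Rose Bengal sodium.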

[9] = qHTS assay to test for compound auto fluorescence at 535 nm (green) in HEK293 cells (AID 720680)
[10] = qHTS assay to test for compound auto fluorescence at 460 nm (blue) in HEK293 cell free culture (AID 720681)
How it was run: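 Compounds were added to cell-free DMEM with 10% FBS and fluorescence read directly. The blue channel used 405 nm excitation and 460 nm emission, with triamterene as the reference fluorophore.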

[11] = qHTS assay to test for compound auto fluorescence at 535 nm (green) in HEK293 cell free culture (AID 720682)
How it was run: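 Cell-free medium (DMEM, 10% FBS) receives compound or DMSO by pintool. Plate read directly at Ex 485/Em 535 nm. Signal converted to fluorescein equivalency.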

[12] = qHTS assay to test for compound auto fluorescence at 590 nm (red) in HEK293 cell free culture (AID 720683)
How it was run: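 Cell-free wells of DMEM with 10% FBS received compound, and intrinsic fluorescence was read at excitation/emission 540/590 nm. Values expressed as equivalence to Rose Bengal sodium.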

[13] = qHTS assay to test for compound auto fluorescence at 590 nm (red) in HepG2 cell free culture (AID 720684)
How it was run: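 Rose Bengal sodium served as the reference for red signal. Test compounds were dispensed into serum-containing MEM (10% FBS) without cells, and plates were read at 540/590 nm.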

[14] = qHTS assay to test for compound auto fluorescence at 460 nm (blue) in HepG2 cell free culture (AID 720685)
How it was run: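 Cell-free plates of MEM plus 10% FBS received 23 nL compound or DMSO vehicle; blue-channel (405/460 nm) intensity scored against triamterene as reference fluorophore.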

[15] = qHTS assay to test for compound auto fluorescence at 535 nm (green) in HepG2 cell free culture (AID 720686)
[16] = qHTS assay to test for compound auto fluorescence at 460 nm (blue) in HepG2 cells (AID 720687)
How it was run: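 HepG2 cells in MEM with 10% FBS, attached overnight at 37 C, were exposed to compound or DMSO for 1 hr at 37 C, 5% CO2. Blue fluorescence was read at 405/460 nm, with triamterene as reference fluorophore.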

[17] = molecular target: Glucocorticoid receptor (Homo sapiens) (UniProt P04150); test: qHTS assay to identify small molecule agonists of the glucocorticoid receptor (GR) signaling pathway (AID 720691; active = well fitted activation curve with a large enough effect in the signal ratio in the repeat runs, not every such curve was filed as active; the % refers to the signal ratio; note: potency is the fitted concentration of half-maximal effect)
Chain of Glucocorticoid receptor (Homo sapiens) (P04150 whole entry, looked up): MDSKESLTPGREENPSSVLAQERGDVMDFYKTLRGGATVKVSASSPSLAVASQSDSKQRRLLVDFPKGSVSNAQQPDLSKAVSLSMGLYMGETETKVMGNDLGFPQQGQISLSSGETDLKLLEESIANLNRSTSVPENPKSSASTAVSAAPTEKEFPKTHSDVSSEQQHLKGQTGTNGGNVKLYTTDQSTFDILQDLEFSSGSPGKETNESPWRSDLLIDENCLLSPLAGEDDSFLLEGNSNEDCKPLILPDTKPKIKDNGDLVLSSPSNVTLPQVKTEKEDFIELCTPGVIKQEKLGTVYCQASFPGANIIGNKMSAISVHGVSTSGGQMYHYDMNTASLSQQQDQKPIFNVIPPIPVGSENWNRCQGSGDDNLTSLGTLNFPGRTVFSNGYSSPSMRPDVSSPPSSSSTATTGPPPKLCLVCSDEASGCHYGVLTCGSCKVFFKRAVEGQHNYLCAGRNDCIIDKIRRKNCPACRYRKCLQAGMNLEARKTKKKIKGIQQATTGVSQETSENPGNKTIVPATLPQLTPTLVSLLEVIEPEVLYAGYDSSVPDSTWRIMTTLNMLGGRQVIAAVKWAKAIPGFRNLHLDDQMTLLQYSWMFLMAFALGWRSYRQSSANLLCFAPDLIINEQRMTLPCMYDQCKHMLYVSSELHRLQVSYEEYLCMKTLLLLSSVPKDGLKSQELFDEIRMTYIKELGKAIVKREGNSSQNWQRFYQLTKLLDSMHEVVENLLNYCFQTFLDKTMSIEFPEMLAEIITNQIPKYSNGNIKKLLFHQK
How it was run: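 A HeLa cervical cancer line expressing GR and a glucocorticoid response element-driven beta-lactamase gene is treated with compounds for 18 h; LiveBLAzer B/G FRET substrate is then applied and fluorescence read.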

[18] = qHTS assay for small molecule agonists of the p53 signaling pathway - cell viability (AID 651633; calls by dose curve;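 note: p53RE-bla HCT reporter cells with a stable beta-lactamase p53 reporter; series mostly up to about 83 µM; nearly all actives have a fitted effect of over 30% in size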)
How it was run: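 p53RE-bla cells were treated with compound for 16 hours at 37 C. Cytotoxicity was then measured as CellTiter-Glo luminescence after 30 min at room temperature.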

[19] = molecular target: Glucocorticoid receptor (Homo sapiens) (UniProt P04150); test: qHTS assay to identify small molecule antagonists of the glucocorticoid receptor (GR) signaling pathway (AID 720692; active = well fitted inhibition curve with a large enough effect in the signal ratio in the repeat runs, not every such curve was filed as active; the % refers to the signal ratio)
How it was run: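 GRE-bla HeLa line, dex-stimulated (5 nM final). Compound exposure 18 h, 37 C. Beta-lactamase FRET read after 2 h RT substrate.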

[20] = qHTS assay for small molecules that induce genotoxicity in human embryonic kidney cells expressing luciferase-tagged ATAD5 (AID 651632); note: nearly all actives have a fitted effect of over 15% in size
How it was run: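 Test compounds were delivered by pin tool onto HEK293T reporter cells (2,000/well) expressing ATAD5 fused to luciferase. After 16 hr at 37C, 5% CO2, Amplite was added for 30 min at room temperature and luminescence was measured.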
% is set by controls: 0 for no effect and ±100 for the full control effect.

O=C(CS(=O)Cc1ccco1)NC/C=C\COc1cc(CN2CCCCC2)ccn1 (configuration not stated)
inactive: outcome [1] | Potency [2] | outcome [3] | Potency [4] | outcome [5] | outcome [6] | outcome [7] | outcome [8] | outcome [9] | outcome [10] | outcome [11] | outcome [12] | outcome [13] | outcome [14] | outcome [15] | outcome [16] | Potency [17]

CN(CCOc1ccc(NS(C)(=O)=O)cc1)CCc1ccc(NS(C)(=O)=O)cc1
active: Potency [17] 7.56 µM
inactive: outcome [1] | outcome [18] | Potency [2] | outcome [3] | outcome [5] | outcome [6] | outcome [8] | outcome [9] | outcome [10] | outcome [11] | outcome [12] | outcome [13] | outcome [14] | outcome [15] | outcome [16]

CC1(C)S[C@@H]2[C@H](N=CN3CCCCCC3)C(=O)N2[C@H]1C(=O)O
active: Potency [17] 21.3 µM
inactive: outcome [1] | outcome [18] | Potency [2] | outcome [3] | outcome [5] | outcome [6] | outcome [7] | outcome [8] | outcome [9] | outcome [10] | outcome [11] | outcome [12] | outcome [13] | outcome [14] | outcome [15] | outcome [16]

O=C1O[C@@H]2[C@@H](O)[C@H](O)O[C@@H]2[C@H]1O
inactive: outcome [1] | outcome [18] | Potency [2] | outcome [3] | Potency [4] | outcome [5] | outcome [6] | outcome [8] | outcome [9] | outcome [10] | outcome [11] | outcome [13] | outcome [14] | outcome [15] | outcome [16] | Potency [17] | outcome [19]

C=C(C)C1CCC(C)(O)CC1 (configuration not stated)
inactive: outcome [1] | outcome [18] | Potency [2] | outcome [3] | Potency [4] | outcome [5] | outcome [6] | outcome [7] | outcome [9] | outcome [10] | outcome [11] | outcome [12] | outcome [13] | outcome [14] | outcome [15] | outcome [16] | Potency [17] | outcome [19]

CC(C)NCC(O)COc1cccc2[nH]ccc12 (configuration not stated)
inactive: outcome [1] | outcome [18] | outcome [3] | Potency [4] | outcome [6] | outcome [7] | outcome [8] | outcome [9] | outcome [10] | outcome [11] | outcome [12] | outcome [13] | outcome [14] | outcome [15] | outcome [16] | Potency [17]

CN(C)CCOCCO
inactive: Potency [20] | outcome [18] | Potency [2] | outcome [3] | Potency [4] | outcome [5] | outcome [6] | outcome [7] | outcome [8] | outcome [9] | outcome [10] | outcome [11] | outcome [12] | outcome [13] | outcome [14] | outcome [15] | outcome [16] | Potency [17] | outcome [19]

O=C(O)CCSSCCC(=O)O
inactive: Potency [20] | outcome [18] | Potency [2] | outcome [3] | outcome [5] | outcome [6] | outcome [8] | outcome [9] | outcome [10] | outcome [11] | outcome [13] | outcome [14] | outcome [15] | outcome [16] | Potency [17]

O=S(=O)(O)c1cc(O)c2ccc(Nc3ccccc3)cc2c1
inactive: Potency [20] | outcome [18] | Potency [2] | outcome [3] | outcome [5] | outcome [6] | outcome [8] | outcome [9] | outcome [10] | outcome [11] | outcome [12] | outcome [13] | outcome [14] | outcome [15] | outcome [16]

C#CC(C)N(C)C(=O)Nc1ccc(Cl)cc1 (configuration not stated)
inactive: outcome [1] | Potency [2] | outcome [5] | outcome [6] | outcome [8] | outcome [9] | outcome [10] | outcome [11] | outcome [12] | outcome [13] | outcome [14] | outcome [15] | outcome [16]

C=CC(OCC)OCC
inactive: outcome [1] | Potency [2] | outcome [3] | outcome [5] | outcome [6] | outcome [8] | outcome [9] | outcome [10] | outcome [11] | outcome [12] | outcome [13] | outcome [14] | outcome [15] | outcome [16]

C=C1CC/C=C(\C)CC[C@@H]2[C@@H]1CC2(C)C
inactive: outcome [1] | Potency [2] | outcome [3] | outcome [6] | outcome [7] | outcome [8] | outcome [9] | outcome [10] | outcome [11] | outcome [13] | outcome [14] | outcome [15] | outcome [16]

COc1ccc2c(c1)C(=O)N(CCc1ccc(S(=O)(=O)NC(=O)NC3CCCCC3)cc1)C(=O)C2(C)C
inactive: Potency [20] | outcome [18] | Potency [2] | outcome [3] | fluorescence, relative to Rose Bengal [5] 0.0268% [at 18.6 µM] | fluorescence, % of fluorescein control [6] -0.152% [at 18.6 µM] | fluorescence, % of triamterene [7] 0.056% [at 18.6 µM] | fluorescence, % of fluorescent control [8] -0.014% [at 18.6 µM] | fluorescence, % of fluorescein [9] 0.0317% [at 18.6 µM] | fluorescence, % of fluorescent control [10] 0.0227% [at 18.6 µM] | activity change [11] 0.0882% [at 18.6 µM] | fluorescence, % of fluorescent control [12] -0.0169% [at 18.6 µM] | fluorescence, % of Rose Bengal [13] -0.0384% [at 18.6 µM] | fluorescence, % of fluorescent control [14] -0.0823% [at 18.6 µM] | fluorescence, % of fluorescein control [15] -0.167% [at 18.6 µM] | fluorescence, % of fluorescent control [16] -0.0057% [at 18.6 µM] | Potency [17]
